Laboratory results: PubChem BioAssay (EPA / NIEHS)
Calls of active or inactive are those of the source. How the source made its calls: active means hit-call score of the fitted dose curve at least 0.9, where 1 is the maximum; inactive means score below 0.9.

Experiments:
Settings in all cases: mRNA level, 48 h; actives raise or lower the signal
[1] = read-out: DNA damage-inducible transcript 3 (DDIT3), DDIT3 (gene 1649); assay: LTEA_HepaRG_DDIT3: Life Technologies and Expression Analysis (LTEA) Assay for DNA damage-inducible transcript 3 (DDIT3) using HepaRG (AID 2283488)
Summary of the method: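 Changes in DDIT3 transcript, in either direction relative to 0.5% DMSO vehicle, were quantified by TaqMan qRT-PCR after 48 h chemical exposure of HepaRG cells at 8 concentrations, maximum 100 uM.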

[2] = read-out: Pro-epidermal growth factor (Homo sapiens) (UniProt P01133); assay: LTEA_HepaRG_EGF: Life Technologies and Expression Analysis (LTEA) Assay for Epidermal growth factor (EGF) using HepaRG (AID 2283489)
Summary of the method: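 HepaRG cells (~100,000/well, 48 h pre-culture) exposed in duplicate for 48 h in serum-free induction medium to 8 half-log concentrations up to 100 uM in 0.5% DMSO. EGF mRNA by qRT-PCR, normalized to ACTB/GAPDH/POLR2A; bidirectional fit versus DMSO.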

[3] = read-out: Early growth response protein 1 (EGR1) transcription factor, EGR1 (gene 1958); assay: LTEA_HepaRG_EGR1: Life Technologies and Expression Analysis (LTEA) Assay for Early growth response protein 1 (EGR1) transcription factor using HepaRG (AID 2283490)
Summary of the method: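 Read-out is EGR1 mRNA level by qRT-PCR, normalized to three housekeeping genes and analysed for gain or loss of signal against 0.5% DMSO. Source cells: human HepaRG, treated 48 h at up to 100 uM in half-log dilutions.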

[4] = read-out: Ezrin (EZR), EZR (gene 7430); assay: LTEA_HepaRG_EZR: Life Technologies and Expression Analysis (LTEA) Assay for Ezrin (EZR) using HepaRG (AID 2283491)
Summary of the method: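 Read-out is EZR transcript level by qRT-PCR, normalized to three housekeeping genes and fitted bidirectionally against the DMSO control. Human HepaRG cells received test chemicals for 48 h at eight half-log concentrations up to 100 uM in 0.5% DMSO.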

[5] = read-out: Fatty Acid-Binding Protein 1 (FABP1), FABP1 (gene 2168); assay: LTEA_HepaRG_FABP1: Life Technologies and Expression Analysis (LTEA) Assay for Fatty Acid-Binding Protein 1 (FABP1) using HepaRG (AID 2283494)
Summary of the method: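 HepaRG, 48 h post-plating switched to serum-free induction medium, then dosed 48 h (duplicate, 8 pts, ≤100 uM, 0.5% DMSO). RNA → Fluidigm TaqMan qRT-PCR, FABP1 normed to ACTB/GAPDH/POLR2A. Bidirectional curve fit vs DMSO.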

[6] = read-out: Cytochrome P450 4A22 (Homo sapiens) (UniProt Q5TCH4); assay: LTEA_HepaRG_CYP4A22: Life Technologies and Expression Analysis (LTEA) Assay for Cytochrome P450 4A22 (CYP4A22) using HepaRG (AID 2283495)
Summary of the method: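 Differentiated HepaRG cells in serum-free induction medium exposed 48 h in duplicate to eight half-log concentrations up to 100 uM in 0.5% DMSO. CYP4A22 mRNA quantified by TaqMan qRT-PCR, normalized to ACTB, GAPDH and POLR2A; bidirectional fit versus DMSO.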

[7] = read-out: Glutathione S-Transferase (GSTA2), GSTA2 (gene 2939); assay: LTEA_HepaRG_GSTA2: Life Technologies and Expression Analysis (LTEA) Assay for Glutathione S-Transferase (GSTA2) using HepaRG (AID 2283497)
Summary of the method: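 HepaRG, 48 h dosing, 8-pt half-log CRC from 100 uM, 0.5% DMSO vehicle, n=2; RNA → Fluidigm TaqMan qRT-PCR; GSTA2 vs ACTB/GAPDH/POLR2A; gain/loss fit vs DMSO.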

[8] = read-out: Cytochrome P450 3A7 (Homo sapiens) (UniProt P24462); assay: LTEA_HepaRG_CYP3A7: Life Technologies and Expression Analysis (LTEA) Assay for CYP3A7 using HepaRG (AID 2283492)
Summary of the method: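 Differentiated HepaRG cells in serum-free induction medium exposed 48 h in duplicate to 8-point half-log series from 100 uM top in 0.5% DMSO. CYP3A7 mRNA by qRT-PCR, normalized to ACTB/GAPDH/POLR2A, bidirectional fit versus DMSO.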

CYP3A5 (gene 1577) = assay: LTEA_HepaRG_CYP3A5: Life Technologies and Expression Analysis (LTEA) Assay for CYP3A5 using HepaRG (AID 2283493)
Summary of the method: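 mRNA induction or loss of CYP3A5 assessed in HepaRG after 48 h dosing, 100 uM top concentration, duplicate wells; TaqMan qRT-PCR with ACTB, GAPDH, POLR2A normalization; 0.5% DMSO as negative control.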

[9] = read-out: Cytochrome P450 7A1 (Homo sapiens) (UniProt P22680); assay: LTEA_HepaRG_CYP7A1: Life Technologies and Expression Analysis (LTEA) Assay for Cytochrome P450 7A1 (CYP7A1) using HepaRG (AID 2283496)
Summary of the method: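 Gene expression endpoint in human HepaRG liver cells treated for 48 h with test chemicals (up to 100 uM, 0.5% DMSO). Values come from bidirectional concentration-response fitting versus DMSO.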

Measured: AC50

Sequence of Cytochrome P450 3A7 (Homo sapiens) (P24462 whole entry, looked up): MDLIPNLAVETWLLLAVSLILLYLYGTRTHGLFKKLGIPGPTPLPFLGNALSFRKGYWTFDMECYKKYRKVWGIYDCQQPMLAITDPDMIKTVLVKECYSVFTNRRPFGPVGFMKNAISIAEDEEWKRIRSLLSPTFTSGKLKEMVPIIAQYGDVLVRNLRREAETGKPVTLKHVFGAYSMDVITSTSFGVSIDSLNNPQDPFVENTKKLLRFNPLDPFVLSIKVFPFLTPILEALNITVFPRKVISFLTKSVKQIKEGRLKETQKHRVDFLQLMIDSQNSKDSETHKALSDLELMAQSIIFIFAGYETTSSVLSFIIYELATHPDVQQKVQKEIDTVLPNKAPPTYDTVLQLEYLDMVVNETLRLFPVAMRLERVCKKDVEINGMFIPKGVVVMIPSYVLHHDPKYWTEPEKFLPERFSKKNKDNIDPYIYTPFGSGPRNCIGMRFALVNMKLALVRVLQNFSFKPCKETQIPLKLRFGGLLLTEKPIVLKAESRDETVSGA

CC(C)CC(C)O (centres undefined)
inactive: [1] | [2] | [3] | [4] | [5] | [6] | [7]

CC(=O)c1ccccc1
inactive: [1] | [2] | [3] | [5] | [6] | [7]

CC(C)c1nnc2ccc(-c3ocnc3-c3cc(F)ccc3F)cn12
active: [1] 80.1 µM | [3] 12.3 µM | [4] 2.38 µM | [8] 81.6 µM | [5] 52.6 µM | [6] 31.8 µM | [9] 25.2 µM | [7] 80.5 µM
inactive: CYP3A5 (gene 1577)

O=C(O)c1ccc2c(c1)nc(C(=O)NC1CCN(C3CC3)CC1)n2Cc1cc(-c2ccc(Cl)s2)on1
inactive: [1] | [3] | [4] | CYP3A5 (gene 1577) | [5] | [6] | [9] | [7]

CNC(C)=O
inactive: [1] | [3] | [4] | [8] | CYP3A5 (gene 1577) | [5] | [6] | [7]

CCCCCOC(C)=O
inactive: [1] | [3] | [4] | [8] | [5] | [6] | [9] | [7]

O=S(=O)(O)c1ccc(N=Nc2c(O)ccc3cc(S(=O)(=O)O)ccc23)cc1
inactive: [1] | [2] | [3] | [5] | [6] | [7]

OC[C@H]1O[C@@H]2O[C@H]3[C@H](O)[C@@H](O)[C@@H](O[C@H]4[C@H](O)[C@@H](O)[C@@H](O[C@H]5[C@H](O)[C@@H](O)[C@@H](O[C@H]6[C@H](O)[C@@H](O)[C@@H](O[C@H]7[C@H](O)[C@@H](O)[C@@H](O[C@H]1[C@H](O)[C@H]2O)O[C@@H]7CO)O[C@@H]6CO)O[C@@H]5CO)O[C@@H]4CO)O[C@@H]3CO
inactive: [1] | [2] | [3] | [8] | CYP3A5 (gene 1577) | [5] | [6] | [7]

O=C(O)c1cccc(C[C@@H]2COc3ccc(OCc4nc5cc(F)ccc5s4)cc3[C@@H]2O)c1
active: [5] 79.3 µM | [6] 90.8 µM | [9] 77.6 µM
inactive: [1] | [2] | [3] | [7]

C=CCc1cc(S(=O)(=O)c2ccc(O)c(CC=C)c2)ccc1O
inactive: [2] | [3] | [4]
active: [1] 84.9 µM | [8] 76.8 µM | CYP3A5 (gene 1577) 9.92 µM | [5] 86.8 µM | [6] 82.6 µM | [7] 93.1 µM

Cc1ccc(S(=O)(=O)NC(=O)NN2CCCCCC2)cc1
inactive: [1] | [2] | [3] | [4] | [5] | [7]

CC(C)CCCCCCOC(=O)C1CCCCC1C(=O)OCCCCCCC(C)C (centres undefined)
inactive: [1] | [2] | [3] | [5] | [6] | [9] | [7]

c1ccc2c(c1)-c1cccc3c1c-2cc1ccccc13
inactive: [2]
active: [1] 7.35 µM | [3] 0.404 µM | [5] 19.1 µM | [6] 29.1 µM | [9] 15.6 µM | [7] 17.9 µM

NC(N)=O
inactive: [1] | [2] | [3] | [5] | [6] | [9] | [7]

CCOc1ccc2[nH]cc(C(=O)NCc3ccccc3)c(=O)c2n1
inactive: [1] | [2] | [3] | [5] | [7]
active: [6] 35.4 µM

CCn1nc(C)c2c1C(=O)NCC(c1ccc(O)cc1)=N2
active: [8] 34.1 µM | [6] 33.9 µM
inactive: [1] | [2] | [3] | CYP3A5 (gene 1577) | [5] | [7]

CCCCCCCCCC
inactive: [1] | [3] | [4] | [8] | CYP3A5 (gene 1577) | [5] | [6] | [9] | [7]

CCCCOC(=O)c1ccccc1
active: [5] 12.1 µM
inactive: [1] | [3] | [4] | [8] | [6] | [9] | [7]

OCC(CO)(CO)CO
inactive: [1] | [3] | [4] | [8] | CYP3A5 (gene 1577) | [5] | [6] | [9] | [7]

CCc1ccc(O)c(C(C)(C)C)c1
inactive: [1] | [2] | [3] | [4] | [5] | [6] | [7]

CC(C)C(=O)Nc1ccc([N+](=O)[O-])c(C(F)(F)F)c1
inactive: [4] | CYP3A5 (gene 1577)
active: [1] 87.5 µM | [2] 50 µM | [3] 81.9 µM | [5] 37.9 µM | [6] 41.7 µM | [7] 65.8 µM

CCCCCCCC/C=C\CCCCCCCC(=O)OC[C@@H](O)[C@H]1OC[C@H](O)[C@H]1O
inactive: [1] | [2] | [3] | CYP3A5 (gene 1577) | [5] | [6] | [9] | [7]

CCCCCCOC(=O)CC(CC(=O)OCCCCCC)(OC(=O)CCC)C(=O)OCCCCCC
inactive: [1] | [2] | [3] | [4] | [8] | CYP3A5 (gene 1577) | [5] | [6] | [7]

COCc1nnc(-c2ccc[n+]([O-])c2)n1-c1c(Cl)c(Cl)cc2[nH]c(=O)c(=O)[nH]c12
inactive: [1] | [2] | [3] | CYP3A5 (gene 1577) | [5] | [6] | [7]

c1ccc2cc3ccccc3cc2c1
inactive: [1] | [2] | [3] | [5] | [6] | [9] | [7]

CCCc1ccccc1
inactive: [1] | [2] | [3] | [5] | [6] | [7]

CCCC(CCC)C(=O)O
inactive: [1] | [2] | [3] | [4] | CYP3A5 (gene 1577) | [5] | [6] | [9] | [7]

O=C(O)[C@H](O)[C@@H](O)C(=O)O
inactive: [1] | [2] | [3] | [4] | [5] | [7]

NNC(=O)c1ccncc1
inactive: [1] | [2] | [3] | [5] | [6] | [7]

NC(=O)N1c2ccccc2C=Cc2ccccc21
inactive: [1] | [2] | [3] | [4] | CYP3A5 (gene 1577) | [5] | [6] | [7]

OCCNCCO
active: [5] 45.6 µM | [7] 63.4 µM
inactive: [1] | [2] | [3] | [4] | [8] | [6]

OC[C@H]1O[C@@](CO)(O[C@H]2O[C@H](CO)[C@@H](O)[C@H](O)[C@H]2O)[C@@H](O)[C@@H]1O
inactive: [1] | [2] | [3] | CYP3A5 (gene 1577) | [5] | [6] | [7]

C[C@@H](Oc1ccc(CNC(=O)c2cccnc2Oc2ccc3c(c2)OCO3)c(F)c1)C(=O)O
active: [5] 50 µM | [6] 28.6 µM
inactive: [1] | [2] | [3] | [8] | [9] | [7]

Nc1ccn([C@@H]2O[C@H](CO)[C@@H](O)[C@@H]2O)c(=O)n1
inactive: [1] | [2] | [3] | [8] | [5] | [6] | [7]
